The text below walks through data of PubChem BioAssay AID430 (Sanford-Burnham Center for Chemical Genomics, 2006).

Hit rate of the full screen: of about 63,000 compounds, about 1,100 (1.7%) were called active. This excerpt belongs to a sample that is enriched for actives. Entries with a potency or affinity are not part of this list. A number with no mark means an inactive call. Cut-off read from the data, not from the text of the source: active = cytotoxicity above about 50%; inactive = the rest.

This assay is described as follows: cytotoxicity in HPDE-C7 cells, cell-based, fluorescence, HTS (AID 430).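 Note: cells exposed to compound for 48 hours before viability readout; 0% = vehicle and 100% = reference cytotoxic drug.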 Conditions: HPDE-C7 pancreatic duct cells viability, at 10 µM, active compounds read high.
For `CCOC(=O)N1CCN(C(=O)CSc2nnc(Cc3cccn3C)n2CCc2ccccc2)CC1`, the cytotoxicity was -10.2%.

With `c1ccc2c(c1)oc1c(N3CCN(Cc4ccc5c(c4)OCO5)CC3)ncnc12`, the cytotoxicity is 8.4%.

Turning to `CCCCOc1ccc(C(=O)Nc2ccncc2)cc1`, the cytotoxicity was 7.8%.

Regarding `COC(=O)C(C)NS(=O)(=O)c1ccc(NC(C)=O)cc1` (configuration not stated), the cytotoxicity was -12.8%.

Regarding `CCOC(=O)N1CCN(C(=O)C(CC(C)C)NC(=O)C2CCCCC2)CC1` (configuration not stated), the cytotoxicity is -6.8%.

Regarding `Cc1noc(C(=O)Nc2ccc3c(c2)OCO3)c1Cl`, the cytotoxicity is 19.1%.

In the case of `O=C(O)c1cc(S(=O)(=O)N2CCCCCC2)ccc1Cl`, the cytotoxicity was -1.3%.

Turning to `CCc1[nH]c(C)c(C(C)=O)c1C`, the cytotoxicity was 59.8% (active).

As for `COc1ccc(C(=O)NC2CCN(C(=O)NC3CCCCC3)CC2)cc1`, the cytotoxicity was -6.7%.

As to `O=C(CCCOc1ccc(Cl)cc1)N1CCOCC1`, the cytotoxicity is -10.1%.

With `Fc1ccc2[nH]c3c(N4CCN(C5CCCCC5)CC4)ncnc3c2c1`, the cytotoxicity was 10.6%.

With `NC1=NC(c2cn(-c3ccccc3)nc2-c2cccs2)n2c(nc3ccccc32)N1` (configuration not stated), the cytotoxicity is 54.9% (active).

For the compound `COc1cccc2sc(Nc3nnc(-c4cccs4)o3)nc12`, the cytotoxicity was 65.3% (active).

`Cc1ccc(N(CC(O)CN(C)C)S(=O)(=O)c2ccccc2)cc1` (configuration not stated): the cytotoxicity is 3.3%.

Consider `CCc1nnc(NC(=O)c2cnccn2)s1`, for which the cytotoxicity is -17.9%.

Take `C=CCOC(=O)C1=C(C)OC(N)=C(C#N)C1c1ccccc1F` (configuration not stated): the cytotoxicity was 6.1%.

For the compound `CC(C)(C)C1CCC2(CC1)C(C#N)=C(SCC(=O)NC1CCCCC1)NC(=O)C2C#N` (configuration not stated), the cytotoxicity is 58.7% (active).

As to `Cc1nc2sc3c(c2c(=O)o1)CCCC3`, the cytotoxicity is 0%.

For `N=c1n(CC(=O)O)c2ccccc2n1Cc1ccccc1Cl`, the cytotoxicity is -13.9%.

As for `COc1cccc(-n2nnnc2SCC(=O)c2cc(OC)ccc2OC)c1`, the cytotoxicity was -12.2%.

For `CCCn1c(SCC(=O)Nc2c(CC)cccc2CC)nnc1C(C)C`, the cytotoxicity is -2.4%.

Consider `COc1ccc(NC2=NC3(CCCCC3)N=C(N)N2)cc1`, for which the cytotoxicity is 4.1%.

Turning to `CCOC(=O)N1CCN(S(=O)(=O)c2ccc(F)cc2)CC1`, the cytotoxicity is -1.6%.

As for `CN(C)S(=O)(=O)c1cccc(C(=O)Nc2ccc(Cl)cn2)c1`, the cytotoxicity was -15.5%.

Turning to `COc1cc2c(C#N)c(N3CCCCC3)nc(N)c2c(N)n1`, the cytotoxicity was 44.8%.

For `Nc1nnc(SCc2ccccc2Cl)s1`, the cytotoxicity is 8.4%.

For the compound `CC(C)c1ccc(-c2nc(N3CCCCC3)[nH]c(=O)c2C#N)cc1`, the cytotoxicity is 24.7%.

As for `Cn1nnc(NC(=O)c2ccc(C(C)(C)C)cc2)n1`, the cytotoxicity was -6.6%.

For `O=C(Nc1ccc2c(c1)OCCO2)C1CCN(S(=O)(=O)c2ccc(Br)s2)CC1`, the cytotoxicity was 6.5%.

In the case of `O=C(Nc1cccc2ccccc12)N1CCN(c2ccccc2)CC1`, the cytotoxicity was 15.2%.

On to `CC(C)COc1cccc(C(=O)Nc2ccc(S(=O)(=O)N3CCOCC3)cc2)c1`, for which the cytotoxicity is 16.1%.

In the case of `CCc1nnc(NC(=O)CSc2nnc(-c3ccccc3O)n2-c2ccc(C)cc2C)s1`, the cytotoxicity is 73.5% (active).

As for `Cc1ccc(SCc2cn3c(C)csc3n2)cc1`, the cytotoxicity is -10.2%.

For the compound `OC1CCCN(Cc2cccc3ccccc23)C1` (configuration not stated), the cytotoxicity was 4.1%.

For the compound `O=C(Nc1ccc(-c2nc3ccccc3o2)cc1)C1CCCO1` (configuration not stated), the cytotoxicity is 2.5%.

Regarding `COCCN(C(=O)Cc1cccs1)c1nnc(-c2cccnc2)s1`, the cytotoxicity was -0.4%.

Consider `Cc1nc(-c2ccccc2)cc(=O)[nH]1`, for which the cytotoxicity was 4%.

As to `O=C(COc1ccc(-c2nnco2)cc1)N1CCN(S(=O)(=O)c2ccccc2)CC1`, the cytotoxicity was -13%.

With `Cc1cccc(-c2nnc3n2N=C(c2ccccc2Br)CS3)c1`, the cytotoxicity is 15%.

Take `CCOC(=O)c1ccccc1NCN1C(=O)CSC1=O`: the cytotoxicity is -1.8%.

Regarding `CCOC(=O)N1CCN(C(=O)C2CCCN(S(C)(=O)=O)C2)CC1` (configuration not stated), the cytotoxicity was 2.7%.

Turning to `Cc1ccc(-c2nnn(CCC(=O)N3CCCCC3C)n2)cc1` (configuration not stated), the cytotoxicity is -5.2%.

With `Cc1noc(C)c1C(=O)OCC(=O)c1c[nH]c2ccccc12`, the cytotoxicity was 4.1%.

Regarding `COCc1cc(CN2CCCC2)c(O)c2ncccc12`, the cytotoxicity is -11.9%.

`CC1(C)CC(n2c(NCCO)nc3c(c2=O)C2(CCCC2)Cc2ccccc2-3)CCO1` (configuration not stated): the cytotoxicity was 56.4% (active).

As for `Cc1c(C(=O)O)c2cc(O)ccc2n1-c1ccccc1`, the cytotoxicity is 4.3%.

Turning to `CN1CCN(S(=O)(=O)c2ccc3c4c(cccc24)C(=O)N3)CC1`, the cytotoxicity was 5.6%.
